Data on one sequence can be found in PMC7862700, “An all-to-all approach to the identification of sequence-specific readers for epigenetic DNA modifications on cytosine”.

What all share (assay): DAPPL (digital affinity profiling via proximity ligation, sequencing); 10 mM Tris-HCl pH 7.5, 50 mM NaCl, 1 mM DTT, 4% glycerol, room temperature, 30 min; GST-TFs on glutathione beads, 16-mer random dsDNA library, 0.1% formaldehyde crosslink after washing; high values mean tight binding
Holding throughout (conditions): protein: recombinant; tags: N-terminal GST; dsDNA, one strand shown

One assay has as its target T1, ELK1 (Homo sapiens, UniProt P19419 1-428).
T1 sequence: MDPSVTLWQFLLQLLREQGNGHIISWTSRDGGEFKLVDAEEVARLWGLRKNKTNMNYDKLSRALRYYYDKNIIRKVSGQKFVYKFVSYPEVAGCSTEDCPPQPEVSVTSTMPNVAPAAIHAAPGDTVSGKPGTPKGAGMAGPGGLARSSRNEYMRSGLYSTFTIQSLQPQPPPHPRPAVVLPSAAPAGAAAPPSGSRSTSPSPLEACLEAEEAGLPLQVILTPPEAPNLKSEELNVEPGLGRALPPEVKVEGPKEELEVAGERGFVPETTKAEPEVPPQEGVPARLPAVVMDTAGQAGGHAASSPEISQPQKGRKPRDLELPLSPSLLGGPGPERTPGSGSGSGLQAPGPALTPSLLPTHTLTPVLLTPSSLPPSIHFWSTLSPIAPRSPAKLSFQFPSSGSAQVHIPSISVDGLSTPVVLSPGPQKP
In a few lines: (§1)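 Beads coated with glutathione captured GST-fused human transcription factors that had been expressed in yeast, and the factors were then given DNA barcodes and pooled with a tag-only sample. The pools were incubated with 200 nmole of a random double-stranded 16-mer DNA library in Tris/NaCl/DTT/glycerol buffer for 30 min at room temperature, washed, crosslinked with 0.1% formaldehyde and proximity-ligated with BsaI/T4 ligase at 37 °C for 1 h. PCR amplification and Illumina NextSeq500 sequencing came last. Binding signal is each hexamer's read frequency for a factor divided by its frequency for the tag-only sample.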

The target in a further assay is T2, GABPA (Homo sapiens, UniProt Q06546 1-454).
T2 sequence: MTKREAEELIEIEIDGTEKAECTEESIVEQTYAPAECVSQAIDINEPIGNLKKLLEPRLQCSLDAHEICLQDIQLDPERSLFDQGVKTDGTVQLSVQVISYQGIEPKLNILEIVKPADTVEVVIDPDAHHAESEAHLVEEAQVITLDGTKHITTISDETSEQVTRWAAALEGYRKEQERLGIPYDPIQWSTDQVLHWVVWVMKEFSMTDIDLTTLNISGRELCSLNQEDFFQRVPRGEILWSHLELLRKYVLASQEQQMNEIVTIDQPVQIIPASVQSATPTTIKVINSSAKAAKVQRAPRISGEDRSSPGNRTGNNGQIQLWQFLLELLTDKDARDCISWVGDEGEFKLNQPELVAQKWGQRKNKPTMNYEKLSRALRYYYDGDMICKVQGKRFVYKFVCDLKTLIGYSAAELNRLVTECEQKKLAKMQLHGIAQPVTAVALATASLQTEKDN
In short, it runs like this:
as §1

Another assay addresses T3, ERG (Homo sapiens, UniProt P11308 1-479).
T3 sequence: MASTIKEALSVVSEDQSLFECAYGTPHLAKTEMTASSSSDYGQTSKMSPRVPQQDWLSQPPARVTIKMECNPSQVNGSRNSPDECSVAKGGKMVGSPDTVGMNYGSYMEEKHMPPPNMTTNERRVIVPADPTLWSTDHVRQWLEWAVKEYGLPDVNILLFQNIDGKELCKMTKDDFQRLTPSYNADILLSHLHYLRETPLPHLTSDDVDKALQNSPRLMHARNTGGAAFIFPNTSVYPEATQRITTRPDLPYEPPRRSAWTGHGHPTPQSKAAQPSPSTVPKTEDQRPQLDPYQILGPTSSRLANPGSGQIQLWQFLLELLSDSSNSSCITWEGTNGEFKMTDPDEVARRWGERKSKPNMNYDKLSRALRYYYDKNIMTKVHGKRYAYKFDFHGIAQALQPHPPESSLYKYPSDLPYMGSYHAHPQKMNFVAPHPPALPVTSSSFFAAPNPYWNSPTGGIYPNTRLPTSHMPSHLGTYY
In short, it runs like this:
as §1

The target in the next assay is ELF1 (Homo sapiens, UniProt P32519 1-619). In short, it runs like this: as §1
The target of another assay is T4, EHF (Homo sapiens, UniProt Q9NZC4 1-300).
T4 sequence: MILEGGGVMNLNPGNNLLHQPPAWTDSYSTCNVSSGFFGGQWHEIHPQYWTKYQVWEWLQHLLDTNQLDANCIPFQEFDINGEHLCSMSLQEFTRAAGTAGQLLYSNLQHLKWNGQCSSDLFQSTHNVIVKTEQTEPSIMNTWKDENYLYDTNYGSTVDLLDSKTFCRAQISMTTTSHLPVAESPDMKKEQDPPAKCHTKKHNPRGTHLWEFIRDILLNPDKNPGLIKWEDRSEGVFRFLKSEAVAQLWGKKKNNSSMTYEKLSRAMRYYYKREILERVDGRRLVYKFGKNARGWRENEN
In a few lines:
as §1

Another assay concerns the target SPIB (Homo sapiens, UniProt Q01892 1-262). In a few lines: as §1
In the next assay the target is T5, ELK3 (Homo sapiens, UniProt P41970 1-407).
T5 sequence: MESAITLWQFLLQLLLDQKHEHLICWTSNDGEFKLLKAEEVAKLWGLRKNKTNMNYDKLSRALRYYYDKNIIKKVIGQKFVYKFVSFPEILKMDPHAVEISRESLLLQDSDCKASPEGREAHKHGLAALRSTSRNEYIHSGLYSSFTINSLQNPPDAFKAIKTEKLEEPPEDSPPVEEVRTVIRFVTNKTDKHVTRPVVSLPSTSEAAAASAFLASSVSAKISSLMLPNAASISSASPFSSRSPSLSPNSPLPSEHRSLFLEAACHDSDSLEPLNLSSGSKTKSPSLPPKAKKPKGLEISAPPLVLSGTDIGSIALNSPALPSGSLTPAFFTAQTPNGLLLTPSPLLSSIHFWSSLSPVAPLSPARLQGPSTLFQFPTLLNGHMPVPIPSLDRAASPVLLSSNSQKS
In a few lines: as §1

Another assay concerns the target T6, SPIC (Homo sapiens, UniProt Q8N5J4 1-248).
T6 sequence: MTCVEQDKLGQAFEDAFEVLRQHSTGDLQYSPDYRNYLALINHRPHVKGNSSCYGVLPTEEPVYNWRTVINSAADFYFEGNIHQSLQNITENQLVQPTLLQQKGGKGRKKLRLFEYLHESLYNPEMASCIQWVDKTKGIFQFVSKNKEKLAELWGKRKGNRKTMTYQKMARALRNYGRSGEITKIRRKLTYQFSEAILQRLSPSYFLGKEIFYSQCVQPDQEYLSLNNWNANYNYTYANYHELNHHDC
In a few lines:
as §1

Another assay deals with ELF4 (Homo sapiens, UniProt Q99607 1-663). In short, it runs like this:
as §1

Another assay deals with T7, ELK4 (Homo sapiens, UniProt P28324-2 1-405).
T7 sequence: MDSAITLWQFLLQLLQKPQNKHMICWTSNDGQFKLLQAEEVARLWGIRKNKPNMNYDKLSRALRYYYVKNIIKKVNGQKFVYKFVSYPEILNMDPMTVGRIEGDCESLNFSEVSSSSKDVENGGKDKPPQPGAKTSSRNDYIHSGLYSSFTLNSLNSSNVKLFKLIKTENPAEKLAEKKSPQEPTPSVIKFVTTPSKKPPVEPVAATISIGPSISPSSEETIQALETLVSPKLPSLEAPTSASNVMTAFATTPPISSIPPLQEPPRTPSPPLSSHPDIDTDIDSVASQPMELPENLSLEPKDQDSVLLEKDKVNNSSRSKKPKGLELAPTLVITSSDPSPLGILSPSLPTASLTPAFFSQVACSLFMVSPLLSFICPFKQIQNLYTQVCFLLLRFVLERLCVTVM
In short, it runs like this: as §1

The target of a further assay is T8, ELF3 (Homo sapiens, UniProt P78545 1-371).
T8 sequence: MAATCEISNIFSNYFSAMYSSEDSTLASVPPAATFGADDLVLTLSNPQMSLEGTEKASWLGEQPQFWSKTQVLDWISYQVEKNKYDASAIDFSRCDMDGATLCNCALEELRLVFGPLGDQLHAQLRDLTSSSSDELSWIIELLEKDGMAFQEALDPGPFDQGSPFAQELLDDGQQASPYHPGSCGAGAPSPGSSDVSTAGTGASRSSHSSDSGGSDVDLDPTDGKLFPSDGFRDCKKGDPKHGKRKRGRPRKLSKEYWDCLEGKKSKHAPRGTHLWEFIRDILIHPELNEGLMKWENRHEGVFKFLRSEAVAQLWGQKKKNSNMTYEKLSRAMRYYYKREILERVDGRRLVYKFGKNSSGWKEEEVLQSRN
In short, it runs like this: as §1

A further assay deals with ETV1 (Homo sapiens, UniProt P50549 1-477). In a few lines:
as §1

A further assay has as its target T9, ERF (Homo sapiens, UniProt P50548 1-548).
T9 sequence: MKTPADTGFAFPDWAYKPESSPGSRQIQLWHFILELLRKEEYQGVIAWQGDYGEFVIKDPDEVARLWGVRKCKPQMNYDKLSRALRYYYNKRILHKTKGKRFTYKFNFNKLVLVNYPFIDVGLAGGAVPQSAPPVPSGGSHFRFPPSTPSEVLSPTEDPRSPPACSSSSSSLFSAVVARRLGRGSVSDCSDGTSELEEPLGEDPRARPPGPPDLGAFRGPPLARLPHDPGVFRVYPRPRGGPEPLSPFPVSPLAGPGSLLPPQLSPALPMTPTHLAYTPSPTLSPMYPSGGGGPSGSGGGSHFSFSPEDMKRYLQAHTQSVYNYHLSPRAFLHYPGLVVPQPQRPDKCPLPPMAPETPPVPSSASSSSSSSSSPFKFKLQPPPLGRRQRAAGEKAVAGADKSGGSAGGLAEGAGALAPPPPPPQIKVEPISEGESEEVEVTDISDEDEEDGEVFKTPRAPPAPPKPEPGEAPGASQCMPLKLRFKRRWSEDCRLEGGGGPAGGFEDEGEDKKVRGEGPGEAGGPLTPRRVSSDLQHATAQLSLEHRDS
In short, it runs like this:
as §1

The target in a further assay is T10, ETV3L (Homo sapiens, UniProt Q6ZN32 1-361).
T10 sequence: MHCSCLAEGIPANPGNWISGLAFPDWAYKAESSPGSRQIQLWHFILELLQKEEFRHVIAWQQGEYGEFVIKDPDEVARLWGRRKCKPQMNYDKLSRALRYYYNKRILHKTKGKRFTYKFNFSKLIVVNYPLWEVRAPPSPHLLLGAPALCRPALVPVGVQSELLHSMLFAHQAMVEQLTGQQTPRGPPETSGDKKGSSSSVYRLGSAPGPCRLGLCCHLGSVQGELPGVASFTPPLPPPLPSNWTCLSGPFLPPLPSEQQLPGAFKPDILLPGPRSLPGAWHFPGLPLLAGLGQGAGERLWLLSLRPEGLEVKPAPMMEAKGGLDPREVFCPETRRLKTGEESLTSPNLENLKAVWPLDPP
In short, it runs like this:
as §1

The next assay concerns the target T11, ETV3 (Homo sapiens, UniProt P41162-2 1-143).
T11 sequence: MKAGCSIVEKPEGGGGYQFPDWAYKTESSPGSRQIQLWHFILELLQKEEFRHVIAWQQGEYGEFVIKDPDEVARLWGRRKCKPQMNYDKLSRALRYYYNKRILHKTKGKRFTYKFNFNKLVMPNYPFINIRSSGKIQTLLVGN
In short, it runs like this: as §1

In another assay the target is ETV6 (Homo sapiens, UniProt P41212 1-452). In short, it runs like this:
as §1

Chain of ETV1 (P50549 whole entry): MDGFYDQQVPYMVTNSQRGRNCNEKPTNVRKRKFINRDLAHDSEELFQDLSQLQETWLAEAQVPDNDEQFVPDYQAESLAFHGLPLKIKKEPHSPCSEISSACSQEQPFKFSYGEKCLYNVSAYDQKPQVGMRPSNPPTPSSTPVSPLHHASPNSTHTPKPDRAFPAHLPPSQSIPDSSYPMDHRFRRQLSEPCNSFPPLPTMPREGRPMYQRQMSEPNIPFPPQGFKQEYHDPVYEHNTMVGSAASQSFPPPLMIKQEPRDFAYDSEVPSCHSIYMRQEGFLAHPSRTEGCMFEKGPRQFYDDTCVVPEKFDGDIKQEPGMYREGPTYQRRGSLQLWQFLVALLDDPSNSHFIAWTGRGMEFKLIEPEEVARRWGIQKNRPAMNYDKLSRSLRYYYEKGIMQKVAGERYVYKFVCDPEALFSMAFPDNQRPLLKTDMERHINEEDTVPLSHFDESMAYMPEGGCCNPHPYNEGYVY
Chain of SPIB (Q01892 whole entry): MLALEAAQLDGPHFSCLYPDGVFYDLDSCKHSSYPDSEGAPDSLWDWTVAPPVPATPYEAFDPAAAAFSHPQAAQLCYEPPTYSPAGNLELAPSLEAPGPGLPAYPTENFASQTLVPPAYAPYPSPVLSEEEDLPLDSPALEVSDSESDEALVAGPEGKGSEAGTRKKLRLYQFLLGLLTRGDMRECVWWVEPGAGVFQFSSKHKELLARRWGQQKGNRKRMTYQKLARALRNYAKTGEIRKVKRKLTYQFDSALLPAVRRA
Chain of ELF1 (P32519 whole entry): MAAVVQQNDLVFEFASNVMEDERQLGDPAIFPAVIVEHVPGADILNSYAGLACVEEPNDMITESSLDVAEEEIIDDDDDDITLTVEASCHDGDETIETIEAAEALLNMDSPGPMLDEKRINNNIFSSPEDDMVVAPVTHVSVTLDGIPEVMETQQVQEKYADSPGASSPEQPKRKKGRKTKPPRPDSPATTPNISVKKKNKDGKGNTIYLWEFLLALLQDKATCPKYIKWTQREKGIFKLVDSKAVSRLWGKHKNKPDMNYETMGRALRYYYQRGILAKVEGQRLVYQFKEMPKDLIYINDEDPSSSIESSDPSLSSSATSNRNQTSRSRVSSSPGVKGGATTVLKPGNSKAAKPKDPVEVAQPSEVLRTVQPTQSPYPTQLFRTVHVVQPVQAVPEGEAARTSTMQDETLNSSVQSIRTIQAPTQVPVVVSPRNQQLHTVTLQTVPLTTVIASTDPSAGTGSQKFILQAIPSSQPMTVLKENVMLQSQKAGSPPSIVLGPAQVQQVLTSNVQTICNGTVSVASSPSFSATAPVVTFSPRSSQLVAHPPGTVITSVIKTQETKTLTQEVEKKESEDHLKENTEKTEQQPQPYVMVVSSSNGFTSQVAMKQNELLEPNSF
Chain of ETV6 (P41212 whole entry): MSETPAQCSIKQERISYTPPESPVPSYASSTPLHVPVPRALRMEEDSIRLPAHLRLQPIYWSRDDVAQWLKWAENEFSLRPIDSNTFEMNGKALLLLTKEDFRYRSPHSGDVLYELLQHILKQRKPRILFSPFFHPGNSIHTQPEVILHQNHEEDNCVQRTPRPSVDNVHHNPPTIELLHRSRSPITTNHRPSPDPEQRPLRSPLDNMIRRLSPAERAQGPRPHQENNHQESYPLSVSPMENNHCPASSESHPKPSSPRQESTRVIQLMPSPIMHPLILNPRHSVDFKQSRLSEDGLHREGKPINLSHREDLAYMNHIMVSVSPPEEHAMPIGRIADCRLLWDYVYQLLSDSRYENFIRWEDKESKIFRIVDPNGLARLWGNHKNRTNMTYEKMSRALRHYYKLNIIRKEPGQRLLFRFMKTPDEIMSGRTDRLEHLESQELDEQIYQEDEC
Chain of ELF4 (Q99607 whole entry): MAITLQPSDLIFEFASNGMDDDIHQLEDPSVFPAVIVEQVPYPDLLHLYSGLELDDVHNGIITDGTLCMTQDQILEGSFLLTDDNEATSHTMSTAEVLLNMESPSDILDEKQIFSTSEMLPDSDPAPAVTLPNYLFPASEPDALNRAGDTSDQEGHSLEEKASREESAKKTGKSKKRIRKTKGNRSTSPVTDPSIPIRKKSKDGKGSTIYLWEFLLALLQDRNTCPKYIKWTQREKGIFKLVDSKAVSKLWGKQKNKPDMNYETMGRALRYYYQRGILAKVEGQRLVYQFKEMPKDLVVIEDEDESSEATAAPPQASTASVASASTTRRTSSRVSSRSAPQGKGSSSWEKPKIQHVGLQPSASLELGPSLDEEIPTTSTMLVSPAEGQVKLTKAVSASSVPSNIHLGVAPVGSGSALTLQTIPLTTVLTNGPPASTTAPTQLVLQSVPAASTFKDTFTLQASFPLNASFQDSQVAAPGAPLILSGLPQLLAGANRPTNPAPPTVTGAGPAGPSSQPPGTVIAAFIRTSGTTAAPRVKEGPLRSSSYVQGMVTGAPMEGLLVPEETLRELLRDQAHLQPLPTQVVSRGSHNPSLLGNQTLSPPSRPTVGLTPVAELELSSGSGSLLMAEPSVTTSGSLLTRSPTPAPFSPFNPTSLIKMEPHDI

With ATGGGG, the binding signal was 1.09 fold enrichment (6-mer frequency, TF over GST control) with ELK1; 1.08 fold enrichment (6-mer frequency, TF over GST control) with GABPA; 1.07 fold enrichment (6-mer frequency, TF over GST control) in the assay with ERG; 1.06 fold enrichment (6-mer frequency, TF over GST control) with ELF1; 1.11 fold enrichment (6-mer frequency, TF over GST control) in the assay with EHF; 1.14 fold enrichment (6-mer frequency, TF over GST control) with SPIB. Moreover, the binding signal was 1.05 fold enrichment (6-mer frequency, TF over GST control) in the assay with ELK3; 1.16 fold enrichment (6-mer frequency, TF over GST control) with SPIC; 1.02 fold enrichment (6-mer frequency, TF over GST control) with ELF4; 1.03 fold enrichment (6-mer frequency, TF over GST control) in the assay with ELK4; 1.06 fold enrichment (6-mer frequency, TF over GST control) with ELF3; 1.15 fold enrichment (6-mer frequency, TF over GST control) with ETV1. Besides, the binding signal is 1.08 fold enrichment (6-mer frequency, TF over GST control) with ERF; 1.16 fold enrichment (6-mer frequency, TF over GST control) in the assay with ETV3L; 1.13 fold enrichment (6-mer frequency, TF over GST control) with ETV3; 1.18 fold enrichment (6-mer frequency, TF over GST control) with ETV6.
